Source: PubChem BioAssay (NCATS)
Results filed as inconclusive are left out. Active and inactive are the calls of the source. Unless noted, calls come from the whole dose curve; as a rule, active = well fitted curve in the direction sought with a large enough effect; inconclusive = small, poorly fitted or top-dose-only effect, or another doubt; inactive = no such curve, though single readings can be large; an effect the other way counts as inactive or inconclusive.

Columns and labels:
[1] = AP1 Signaling Pathway (AID 357; active = well fitted curve in either direction with a large enough effect, not every such curve was filed as active;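 note: ME-180 reporter cells stimulated with EGF at its EC50 level; % is set by controls: 0 for no effect and ±100 for the full control effect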); settings: ME-180 AP-1-bla reporter, EGF-induced, beta-lactamase ratio, 5 h; at 38 µM (top of the series)
Summary of the method: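 A ratiometric CCF4 readout (405 nm excitation; 460 and 530 nm emission) quantified AP-1-driven beta-lactamase in ME-180 cells after 5 h with compound and EC50 EGF; AC50 values were derived for activators and inhibitors.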

[2] = target: Cytochrome P450 1A2 (Homo sapiens) (UniProt P05177); experiment: p450-cyp1a2 (AID 410; calls by dose curve;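 note: -100% = full effect of reference inhibitor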); settings: recombinant CYP1A2, luciferin-ME demethylation, luminescence; series mostly up to 57 µM
Summary of the method: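 O-Demethylation of luciferin 6' methyl ether by human CYP1A2 is monitored as luciferase luminescence. Substrate sits at Km (100uM); enzyme is 20nM. Values are scaled to 57 uM furafylline as maximal inhibition.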

[3] = NFAT Signaling Pathway (AID 444; active = well fitted curve in either direction with a large enough effect, not every such curve was filed as active;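 note: carbachol stimulus at about its EC50 of 1 µM final; % is set by controls: 0 for no effect and ±100 for the full control effect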); settings: Jurkat NFAT-bla M1, carbachol, beta-lactamase ratio, 5 h; at 38 µM (top of the series)
Summary of the method: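 Jurkat cells with NFAT-driven β-lactamase reporter and co-expressed M1 receptor, stimulated with carbachol (final 1 uM, ~EC50), compound titration, 5 h at 37 °C. CCF4 loaded 1 h at RT; 460/530 nm ratio gave %activity and AC50.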

[4] = target: Glucocorticoid receptor (Homo sapiens) (UniProt P04150); experiment: GR-GFP Redistribution (AID 450;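 active = compounds whose dose series gives a full or clear partial fitted curve of increased nuclear translocation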; note: potency is the fitted concentration of half-maximal effect); settings: U2OS GR-GFP nuclear translocation, laser cytometry, 2 h
[5] = target: Glucocorticoid receptor (Homo sapiens) (UniProt P04150); experiment: GR-EFC Redistribution (AID 451; calls by dose curve; note: potency is the fitted concentration of half-maximal effect); settings: CHO-K1 GR-EFC translocation, beta-gal luminescence, 2 h
Summary of the method: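 CHO-K1 cells expressing nuclear EA and GR-ED fragments of b-gal; compounds titrated up to 46 uM final, 2 h at 37 C. GR nuclear translocation read as complemented b-gal luminescence after 1 h RT detection.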

[6] = target: Mitogen-activated protein kinase 10 (Mus musculus) (UniProt Q61831); experiment: JNK3 AlphaScreen Assay (AID 530; active = well fitted curve in either direction with a large enough effect, not every such curve was filed as active;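 note: kinase came from lysate of stimulated human HepG2 cells; signal reports phosphorylation of biotinylated GST-cJun 1-79 at Ser73 with 10 µM ATP; % is set by controls: 0 for no effect and ±100 for the full control effect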); settings: JNK3 lysate, c-Jun phosphorylation; series mostly up to 57.1 µM
Summary of the method: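 Activity was read by AlphaScreen after JNK3-containing HepG2 lysate (cytokine pre-activated) phosphorylated biotinylated GST-cJun with 10 uM ATP at room temperature. Phospho-Ser73 cJun antibody with Protein-A acceptor beads provided detection.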

[7] = target: Guanine nucleotide-binding protein G(i) subunit alpha-1 (Homo sapiens) (UniProt P63096); experiment: qHTS Assay for Inhibitors of RGS12 GoLoco Motif Activity (Green Fluorophore) (AID 879); settings: Galphai1/FITC-RGS12 GoLoco peptide, fluorescence polarization; series mostly up to 57.1 µM;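 note: 0% = labeled peptide with Gαi1 and full inhibition = labeled peptide alone without protein; negative values mean loss of peptide binding seen as reduced polarization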
Summary of the method: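 A drop in FITC polarization marked displacement of the FITC-tagged RGS12 GoLoco peptide (10 nM) from Gαi1 (50 nM). Compounds were incubated 10 min at room temperature in Tris pH 7.5 buffer containing 150 mM NaCl, 0.1 mM GDP and 0.05% NP40; unlabeled peptide titration served as control.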

[8] = qHTS Assay for Identification of Small Molecule Antagonists for NFkB Signaling Pathway (AID 895; active = well fitted inhibition curve with a large enough effect in the signal ratio, with a control signal flat, not every such curve was filed as active; the % refers to the signal ratio; note: % is set by controls: 0 for no effect and ±100 for the full control effect); settings: NFkB beta-lactamase reporter cells, FRET ratio 460/530, stimulated with 10 pM TNF alpha; series mostly up to 38.3 µM
Summary of the method: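 ME-180 NFkB-bla cells (beta-lactamase under NFkB response element), plated overnight, treated with compound then 10 pM TNF alpha (about EC50) for 5 hrs at 37 C. LiveBLAzer FRET read at 460/530 nm emission, 405 nm excitation.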

[9] = qHTS Assay for Identification of Small Molecule Agonists for Thrombopoietin (TPO) Signaling Pathway (AID 917); settings: TPO signaling pathway reporter cells, agonist qHTS, stimulated with TPO at its EC50; series mostly up to 38.5 µM; note: % is set by controls: 0 for no effect and ±100 for the full control effect
Summary of the method: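 Human TPO receptor–transfected Ba/F3 cells (murine, IL-3-dependent) in IL-3-deficient medium; compounds plus TPO at EC50, 26 pM final; 24 hrs, 37 C; GpIIb-luciferase luminescence after 10 min RT detection.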

[10] = target: Muscarinic acetylcholine receptor M1 (Rattus norvegicus) (UniProt P08482); experiment: qHTS Assay for Antagonists of Acetylcholine Muscarinic M1 Receptor: Kinetic Measurement of Intracellular Calcium Response (AID 943); settings: M1-expressing cells, kinetic intracellular calcium fluorescence; series mostly up to 35.3 µM;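 note: Fluo-4 calcium signal as peak divided by basal fluorescence over 4 min; nearly all actives have a fitted effect of over 75% in size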
Summary of the method: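 Antagonism is measured as inhibition of the carbachol-evoked calcium rise in CHO cells transfected with rat M1. Cells are dye-loaded, exposed to compound for 10 min, then stimulated with 100 nM carbachol (EC80).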

[11] = target: Pyruvate kinase (Leishmania mexicana) (UniProt Q27686); experiment: qHTS Validation Assay for Inhibitors of Leishmania Mexicana Pyruvate Kinase (AID 945);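 note: 0% = DMSO only neutral control wells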; settings: purified L. mexicana pyruvate kinase, enzyme activity, E451W mutant enzyme; series mostly up to 57.5 µM
Summary of the method: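 Luminescent ATP detection (PKLight) after a 1 h room-temperature reaction of 0.2 nM LmPYK E451W mutant with 0.5 mM PEP and 0.1 mM ADP at pH 7.2. Activity is normalized to DMSO-only control wells.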

[12] = target: Pyruvate kinase PKM (Homo sapiens) (UniProt P14618); experiment: qHTS Assay for Activators of Human Muscle Pyruvate Kinase (AID 954; active = well fitted curve in the direction sought with a large enough effect, not every such curve was filed as active;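 note: 0% = uninhibited enzyme and -100% = no enzyme or full thiadiazolimine inhibition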); settings: purified human muscle pyruvate kinase, luciferase-coupled luminescence, 1 h; series mostly up to 57.5 µM
Summary of the method: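 ATP production by PKM2 detected via luciferase luminescence after 1 h room-temperature reaction (0.1 nM enzyme, PEP at Km 0.5 mM, ADP 0.1 mM, pH 7.2 imidazole buffer). Inhibition scaled to no-enzyme control; activation referenced to 0.3 nM enzyme wells.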

[13] = target: Alpha-galactosidase A (Homo sapiens) (UniProt P06280); experiment: Counterscreen for Glucocerebrosidase Inhibitors: qHTS Assay for Human alpha-Galactosidase at pH 4.5 (AID 992); settings: purified enzyme, fluorogenic substrate; series mostly up to 76.9 µM; note: 0% is about no effect
Summary of the method: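 Fluorogenic 1536-well qHTS at pH 4.5 (citrate, Tween-20): 2 nM enzyme, 80 uM 4-MU-alpha-galactoside, 20 min room temperature, NaOH/glycine stop. Titration 0.7 nM to 77 uM, data normalized to no-enzyme and full-activity controls, Hill-fitted AC50.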

[14] = target: alpha-glucosidase (Oryza sativa, rice) (UniProt Q653V4); experiment: Counterscreen for Glucocerebrosidase Inhibitors: qHTS Assay for Rice alpha-Glucosidase at pH 5.0 (AID 997); settings: rice alpha-glucosidase enzyme activity; series mostly up to 76.9 µM;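 note: 0% = full activity with enzyme and -100% = basal without enzyme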
Summary of the method: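 Endpoint fluorogenic assay at pH 5.0: compounds (0.7 nM to 77 uM) titrated against 4 nM rice enzyme and 400 uM 4-MU-alpha-glucoside for 20 min at room temperature; NaOH/glycine stop, read ex 365/em 440 nm, Hill-fitted AC50.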

[15] = target: DNA dC->dU-editing enzyme APOBEC-3G (Homo sapiens) (UniProt Q9HC16); experiment: qHTS for inhibitors of Vif-A3G interactions: Validation (AID 588379); settings: Vif-A3G protein interaction assay; series mostly up to 46.1 µM; note: 0% is about no effect
Summary of the method: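 Yellow fluorescence (Ex 488, Em 500-530) of Vif-coexpressing HeLa A3G-eYFP cells, scanned by Acumen cytometer, reports blocked A3G degradation. Cells plated at 700/well overnight at 37 deg C before compound addition, then a further overnight compound incubation at 37 deg C.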

[16] = tested on: Zika virus NS2B-NS3 protease; experiment: Primary screen GU AMC qHTS for Zika virus inhibitors (AID 1347154); settings: Zika NS2B-NS3 unlinked protease, AMC fluorogenic substrate; series mostly up to 54.1 µM;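 note: 0% = no-inhibitor control and -100% = no-enzyme control; nearly all actives have a fitted effect of over 70% in size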
Summary of the method: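 Unlinked Zika NS2B hydrophilic domain–NS3 protease complex at 25 nM in 10 mM Tris-HCl pH 8.0, 0.01% Tween 20, with an AMC peptide substrate. Fluorescence change (340/450 nm) over 15 min at room temperature, normalized to controls, fitted to 4-parameter Hill.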

[17] = target: Cytochrome P450 2C9 (Homo sapiens) (UniProt P11712); experiment: qHTS Assay for Inhibitors and Substrates of Cytochrome P450 2C9 (AID 883); settings: recombinant CYP2C9, luciferin-H luminescence, 60 min; series mostly up to 57.1 µM; note: potency is the fitted concentration of half-maximal effect; nearly all actives have a fitted effect of over 60% in size
Summary of the method: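 10nM CYP2C9 + 100uM Luciferin-H (=KM), 25mM KPO4; cpd 10 min 37C; NADPH regen, 60 min 37C; stop/detect with P450 Glo-Buffer 20 min; luminescence. Norm. to 57uM sulphaphenazole as full inhibition.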

[18] = target: Cytochrome P450 2C19 (Homo sapiens) (UniProt P33261); experiment: qHTS Assay for Inhibitors and Substrates of Cytochrome P450 2C19 (AID 899); settings: recombinant CYP2C19, luciferin-H EGE luminescence; series mostly up to 57.1 µM; note: potency is the fitted concentration of half-maximal effect; nearly all actives have a fitted effect of over 60% in size
Summary of the method: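 Luminescent read-out of luciferin formed from Luciferin-H EGE (10uM, equal to KM). Enzyme 5nM in 50mM KPO4; compound added, 10 min at 37C, then NADPH regenerating system for 60 min at 37C. Full inhibition defined by 57uM ketoconazole.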

[19] = qHTS Assay for Lipid Storage Modulators (AID 1519; calls by dose curve); settings: Drosophila S3 cells, BODIPY lipid droplet/cell ratio, laser cytometry, cells loaded with oleic acid
Summary of the method: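 Cells seeded at 5,000 per well were treated with compounds over a concentration series and loaded with oleic acid (400 uM, as added). Lipid droplet fluorescence (488 nm excitation, 500-530 nm channel) was read by laser-scanning cytometry and normalized to 20 uM Triacsin C.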

[20] = target: Ubiquitin carboxyl-terminal hydrolase 1 (Homo sapiens) (UniProt O94782); experiment: Inhibitors of USP1/UAF1: Pilot qHTS (AID 504865); settings: purified USP1/UAF1, Ub-rhodamine cleavage fluorescence; series mostly up to 114 µM;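 note: rhodamine fluorescence freed from ubiquitin-rhodamine substrate followed over time; top concentration of the series differs between compounds; % is set by controls: 0 for no effect and ±100 for the full control effect; nearly all actives have a fitted effect of over 35% in size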
Summary of the method: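 Enzyme-free wells gave the negative control, while test wells held 1nM USP1/UAF1 preincubated with compound for 15 min at room temperature. Ub-Rho at 150nM final started the reaction, and fluorescence at 480/540 nm was recorded kinetically.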

Sequence of Glucocorticoid receptor (Homo sapiens) (P04150 whole entry, looked up, the tested form may be a part): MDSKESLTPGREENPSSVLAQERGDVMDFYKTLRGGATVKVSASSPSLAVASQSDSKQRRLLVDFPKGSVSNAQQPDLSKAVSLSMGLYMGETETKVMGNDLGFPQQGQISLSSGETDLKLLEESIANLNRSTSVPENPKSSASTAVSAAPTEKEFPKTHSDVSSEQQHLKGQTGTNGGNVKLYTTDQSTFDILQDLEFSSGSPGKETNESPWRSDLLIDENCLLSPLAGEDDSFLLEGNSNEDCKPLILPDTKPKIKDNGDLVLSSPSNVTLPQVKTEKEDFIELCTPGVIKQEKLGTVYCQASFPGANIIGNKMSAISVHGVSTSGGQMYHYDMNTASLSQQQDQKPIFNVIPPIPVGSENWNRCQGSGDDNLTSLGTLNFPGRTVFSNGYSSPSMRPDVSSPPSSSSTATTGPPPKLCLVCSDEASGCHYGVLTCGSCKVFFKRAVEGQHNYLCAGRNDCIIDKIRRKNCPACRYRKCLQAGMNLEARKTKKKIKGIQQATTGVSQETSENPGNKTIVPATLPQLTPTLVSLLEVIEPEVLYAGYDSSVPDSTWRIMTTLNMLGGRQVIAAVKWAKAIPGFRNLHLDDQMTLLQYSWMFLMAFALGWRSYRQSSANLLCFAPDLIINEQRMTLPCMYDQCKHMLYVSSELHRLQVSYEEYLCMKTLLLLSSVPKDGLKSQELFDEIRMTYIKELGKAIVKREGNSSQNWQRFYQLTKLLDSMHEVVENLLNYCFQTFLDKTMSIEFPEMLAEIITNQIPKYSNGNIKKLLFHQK
Sequence of Cytochrome P450 1A2 (Homo sapiens) (P05177 whole entry, looked up): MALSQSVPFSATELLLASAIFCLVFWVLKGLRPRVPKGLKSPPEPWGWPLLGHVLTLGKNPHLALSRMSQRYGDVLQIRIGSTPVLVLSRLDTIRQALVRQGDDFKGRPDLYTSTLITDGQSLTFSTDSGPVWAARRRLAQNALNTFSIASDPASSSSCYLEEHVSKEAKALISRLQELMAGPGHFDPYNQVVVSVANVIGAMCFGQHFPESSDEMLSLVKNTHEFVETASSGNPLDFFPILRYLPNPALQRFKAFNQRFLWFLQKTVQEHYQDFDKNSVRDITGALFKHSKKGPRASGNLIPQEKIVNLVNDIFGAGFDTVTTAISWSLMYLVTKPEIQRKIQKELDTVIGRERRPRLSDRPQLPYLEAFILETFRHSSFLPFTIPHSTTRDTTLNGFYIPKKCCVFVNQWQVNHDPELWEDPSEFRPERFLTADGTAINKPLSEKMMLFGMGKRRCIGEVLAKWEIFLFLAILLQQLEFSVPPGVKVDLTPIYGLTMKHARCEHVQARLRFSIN
Sequence of DNA dC->dU-editing enzyme APOBEC-3G (Homo sapiens) (Q9HC16 whole entry, looked up): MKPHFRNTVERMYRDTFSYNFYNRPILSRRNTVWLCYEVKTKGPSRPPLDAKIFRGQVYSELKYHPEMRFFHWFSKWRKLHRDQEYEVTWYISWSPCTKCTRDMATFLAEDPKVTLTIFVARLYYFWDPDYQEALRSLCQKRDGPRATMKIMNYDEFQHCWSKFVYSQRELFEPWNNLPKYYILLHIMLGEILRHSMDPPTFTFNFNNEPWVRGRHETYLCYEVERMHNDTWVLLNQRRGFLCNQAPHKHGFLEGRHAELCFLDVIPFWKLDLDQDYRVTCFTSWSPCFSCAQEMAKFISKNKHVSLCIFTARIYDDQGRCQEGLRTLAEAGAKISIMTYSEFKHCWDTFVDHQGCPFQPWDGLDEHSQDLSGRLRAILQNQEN
Sequence of Cytochrome P450 2C9 (Homo sapiens) (P11712 whole entry, looked up): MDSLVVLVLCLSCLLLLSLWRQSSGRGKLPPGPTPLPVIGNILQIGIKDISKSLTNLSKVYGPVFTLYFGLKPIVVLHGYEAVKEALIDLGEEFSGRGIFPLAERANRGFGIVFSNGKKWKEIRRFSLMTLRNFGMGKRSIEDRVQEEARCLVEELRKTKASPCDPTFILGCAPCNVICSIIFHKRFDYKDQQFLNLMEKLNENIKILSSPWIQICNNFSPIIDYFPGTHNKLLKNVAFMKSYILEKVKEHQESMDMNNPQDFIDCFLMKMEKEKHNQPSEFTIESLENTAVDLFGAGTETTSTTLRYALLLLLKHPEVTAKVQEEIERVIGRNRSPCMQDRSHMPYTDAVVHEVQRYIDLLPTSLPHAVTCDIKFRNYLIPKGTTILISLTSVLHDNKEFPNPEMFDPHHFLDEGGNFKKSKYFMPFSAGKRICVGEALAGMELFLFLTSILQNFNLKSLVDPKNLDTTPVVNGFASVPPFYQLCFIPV
Sequence of Guanine nucleotide-binding protein G(i) subunit alpha-1 (Homo sapiens) (P63096 whole entry, looked up): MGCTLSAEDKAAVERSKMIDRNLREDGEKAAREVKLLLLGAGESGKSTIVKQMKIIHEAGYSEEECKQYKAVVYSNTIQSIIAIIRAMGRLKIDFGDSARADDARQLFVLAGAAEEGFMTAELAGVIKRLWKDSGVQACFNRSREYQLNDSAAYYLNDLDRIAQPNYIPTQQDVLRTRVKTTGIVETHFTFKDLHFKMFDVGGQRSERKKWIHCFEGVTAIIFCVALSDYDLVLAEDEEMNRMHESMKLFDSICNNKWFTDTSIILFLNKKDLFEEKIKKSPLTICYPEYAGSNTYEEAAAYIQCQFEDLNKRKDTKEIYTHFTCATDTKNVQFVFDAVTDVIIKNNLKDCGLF
Sequence of Pyruvate kinase PKM (Homo sapiens) (P14618 whole entry, looked up): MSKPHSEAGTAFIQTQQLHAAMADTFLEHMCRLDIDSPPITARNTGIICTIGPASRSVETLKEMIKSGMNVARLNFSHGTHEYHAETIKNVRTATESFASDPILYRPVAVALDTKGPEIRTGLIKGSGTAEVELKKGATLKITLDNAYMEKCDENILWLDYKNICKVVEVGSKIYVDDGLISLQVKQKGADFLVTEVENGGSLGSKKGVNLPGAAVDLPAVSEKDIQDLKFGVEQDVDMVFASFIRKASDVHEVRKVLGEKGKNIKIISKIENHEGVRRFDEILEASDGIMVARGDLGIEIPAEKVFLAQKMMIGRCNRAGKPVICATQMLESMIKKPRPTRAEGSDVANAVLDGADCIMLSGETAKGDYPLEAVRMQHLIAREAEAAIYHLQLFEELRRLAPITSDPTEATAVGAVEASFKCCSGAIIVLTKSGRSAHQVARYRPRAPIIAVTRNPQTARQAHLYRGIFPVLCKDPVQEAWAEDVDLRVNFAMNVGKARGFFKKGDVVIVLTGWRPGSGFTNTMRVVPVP
Sequence of Pyruvate kinase (Leishmania mexicana) (Q27686 2-499 E452W): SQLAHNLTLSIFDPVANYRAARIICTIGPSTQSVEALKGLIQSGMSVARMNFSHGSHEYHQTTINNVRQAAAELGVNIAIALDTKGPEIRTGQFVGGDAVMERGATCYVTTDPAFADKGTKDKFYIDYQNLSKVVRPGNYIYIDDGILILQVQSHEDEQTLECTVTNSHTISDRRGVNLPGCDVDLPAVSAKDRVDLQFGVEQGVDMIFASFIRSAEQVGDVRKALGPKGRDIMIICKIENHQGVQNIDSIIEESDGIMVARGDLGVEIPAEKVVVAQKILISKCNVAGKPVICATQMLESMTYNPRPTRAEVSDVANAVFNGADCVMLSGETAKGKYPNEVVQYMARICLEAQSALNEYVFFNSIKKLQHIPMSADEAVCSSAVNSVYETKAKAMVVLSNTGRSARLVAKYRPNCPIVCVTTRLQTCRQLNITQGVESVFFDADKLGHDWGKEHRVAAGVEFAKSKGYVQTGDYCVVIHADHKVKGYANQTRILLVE
Sequence of Ubiquitin carboxyl-terminal hydrolase 1 (Homo sapiens) (O94782 whole entry, looked up): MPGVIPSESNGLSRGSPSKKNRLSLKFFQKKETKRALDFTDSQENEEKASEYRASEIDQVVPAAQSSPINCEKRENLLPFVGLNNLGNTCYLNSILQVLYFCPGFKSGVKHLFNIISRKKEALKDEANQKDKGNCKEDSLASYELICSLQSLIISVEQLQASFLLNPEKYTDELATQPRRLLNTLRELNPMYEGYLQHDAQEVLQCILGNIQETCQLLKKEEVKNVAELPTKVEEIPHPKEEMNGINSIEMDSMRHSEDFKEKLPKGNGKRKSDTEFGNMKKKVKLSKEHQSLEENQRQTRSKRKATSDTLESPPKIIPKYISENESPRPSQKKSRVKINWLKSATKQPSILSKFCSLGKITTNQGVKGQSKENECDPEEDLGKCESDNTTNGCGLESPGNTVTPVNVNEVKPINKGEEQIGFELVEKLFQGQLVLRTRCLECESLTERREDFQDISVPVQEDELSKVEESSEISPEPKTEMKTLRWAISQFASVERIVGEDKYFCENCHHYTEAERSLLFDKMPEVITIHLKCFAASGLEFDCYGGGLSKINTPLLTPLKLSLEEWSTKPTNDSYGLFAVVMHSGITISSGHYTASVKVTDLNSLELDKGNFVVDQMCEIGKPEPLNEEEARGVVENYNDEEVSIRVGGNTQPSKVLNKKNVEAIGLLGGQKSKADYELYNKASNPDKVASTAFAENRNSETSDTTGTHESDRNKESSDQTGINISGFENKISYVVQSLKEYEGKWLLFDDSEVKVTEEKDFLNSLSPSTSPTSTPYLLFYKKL
Sequence of Cytochrome P450 2C19 (Homo sapiens) (P33261 whole entry, looked up): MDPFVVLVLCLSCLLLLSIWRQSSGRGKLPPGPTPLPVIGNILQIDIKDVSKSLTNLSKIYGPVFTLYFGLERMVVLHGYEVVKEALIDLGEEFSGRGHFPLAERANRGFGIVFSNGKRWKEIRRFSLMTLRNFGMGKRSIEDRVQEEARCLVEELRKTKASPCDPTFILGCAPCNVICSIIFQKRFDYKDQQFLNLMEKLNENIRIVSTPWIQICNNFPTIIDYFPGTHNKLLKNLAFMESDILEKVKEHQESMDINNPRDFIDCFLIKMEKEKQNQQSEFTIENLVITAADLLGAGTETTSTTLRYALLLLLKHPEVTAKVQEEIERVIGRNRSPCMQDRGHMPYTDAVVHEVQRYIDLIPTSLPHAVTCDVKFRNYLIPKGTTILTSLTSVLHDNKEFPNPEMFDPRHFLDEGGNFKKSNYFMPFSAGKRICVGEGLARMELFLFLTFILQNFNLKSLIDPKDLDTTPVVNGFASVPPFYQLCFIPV

NS(=O)(=O)c1cc2c(cc1Cl)N[C@@H]([C@@H]1C[C@@H]3C=C[C@H]1C3)NS2(=O)=O
inactive: activity change, negative = inhibition [1] -0.109% | Potency [2] | activity change, negative = inhibition [3] 4.22% | Potency [4] > 46 µM | Potency [5] > 46 µM | Potency [6] | outcome [7] | Potency [8] | Potency [9] | Potency [10] | Potency [11] | outcome [12] | outcome [13] | outcome [14] | Potency [15] | Potency [16]

Nc1nc(Nc2ccccc2)nc2c1ncn2[C@@H]1O[C@@H](CO)[C@H](O)[C@H]1O
-2.49%: max response ([19]; measured here: cell count channel max response)
-4.59%: max response ([19]; measured here: lipid channel max response)
inactive: Potency [4] > 46 µM | Potency [5] > 46 µM | activity change, negative = inhibition ([19]; at 57.5 µM (top of the series)) -4.73% | Potency [20] | Potency [15] | Potency [16]
active: Potency [17] 0.794 µM | Potency [18] 0.631 µM
